Assay results reported in PubChem BioAssay AID651661 (Broad Institute, 2012).
In all, about 350,000 compounds went through this assay and about 2,300 (0.66%) were called active. What follows is part of a selection rich in actives, with near analogues and random picks from the rest. Values without a mark were called inactive.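 The calls were made as follows: active = mean inhibition of at least 50% after viability correction, with every replicate also passing that limit; inconclusive = mean reaches 50% but only one of two replicates passes; inactive = the rest.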

experiment: blockers of EWS/Fli transcriptional output – A673 cells, NR0B1 luciferase, luminescence, MLPCN library, primary screen (AID 651661); settings: A673 NR0B1-luciferase reporter, viability-normalised; at 12.6 µM; stronger effect = higher value;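 also: firefly luciferase signal divided by Alamar Blue viability fluorescence both relative to DMSO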

Row | SMILES | inhibition
1 | S=C(c1ccc(-c2ccccc2)o1)N1CCCCC1 | -59.7%
2 | COc1cccc(OC)c1C(=O)NC(=S)Nc1ccc(N2CCOCC2)c(Cl)c1 | -7.45%
3 | Cc1ccc(S(=O)(=O)CCC(=O)Nc2nnc(CC(C)C)s2)cc1 | -2.4%
4 | C[C@@H]1C[C@@H]2O[C@H]2/C=C\C=C\C(=O)Cc2c(Cl)c(O)cc(O)c2C(=O)O1 | 76.6% (active)
5 | CC(C)CNC(=O)C(=O)Nc1ccc(N(C)C)cc1 | -41.5%
6 | COc1cccc(-c2ccc3c(c2)[C@@H]2[C@@H](CCN2C(=O)CN2CCOCC2)[C@H](CO)N3)c1 | -6.11%
7 | C[C@H]1CN([C@@H](C)CO)S(=O)(=O)c2ccc(C3=CCCCC3)cc2O[C@@H]1CN(C)Cc1ccccc1 | 23.9%
8 | O=C(C[C@H]1C[C@H]2c3cc(NC(=O)C4CCC4)ccc3O[C@H]2[C@@H](CO)O1)NCc1ccc(Cl)cc1 | -0.922%
9 | CCOc1cc(/C=C(/C#N)c2ccc(Cl)cc2)cc(Cl)c1OCC(=O)O | 67.4% (active)
10 | COc1ccc(/C=C/C(=O)OCC(=O)NC2CCCCCC2)cc1OC | -1.04%
11 | C[C@H]1CCCCO[C@@H](CN(C)Cc2ccc(C(F)(F)F)cc2)[C@@H](C)CN([C@@H](C)CO)C(=O)c2cc(NC(=O)Nc3ccccc3)ccc2O1 | 19.3%
12 | COC(=O)C1=C(C)N(Cc2ccc(C(F)(F)F)cc2)C(=NCc2ccc(C(F)(F)F)cc2)NC1c1cccc(Cl)c1 (stereo unspecified) | 55.4% (active)
13 | COc1cccc(-n2c(=S)[nH]c3c(oc4ccccc43)c2=O)c1 | -11.6%
14 | C[C@H]1CN([C@@H](C)CO)C(=O)c2cccc(NC(=O)Nc3ccc(C(F)(F)F)cc3)c2O[C@H]1CN(C)C(=O)NC1CCCCC1 | 56.1% (active)
15 | C[C@@H]1CN([C@H](C)CO)C(=O)c2cc(NC(=O)Nc3ccc(F)cc3)ccc2O[C@@H](C)CCCCO[C@@H]1CN(C)CC1CCCCC1 | 58.8% (active)
16 | CCn1c(SCC(=O)Nc2ccc3c(c2)OCCO3)nnc1-c1ccncc1 | 4.78%
17 | CC[n+]1cc(C)ccc1/C=C/c1ccc(N(C)C)cc1 | 57.5% (active)
18 | Cc1ccc(-c2nn(-c3ccccc3)cc2/C=C2\SC(=S)N(CCCCCC(=O)O)C2=O)o1 | -10.8%
19 | CC(C)C(C)NC(=O)COc1nc2ccccc2nc1N(C)C1CCCCC1 (stereo unspecified) | 6.59%
20 | COc1ccc(-c2cc(NC=O)c3ncc(-c4ccccc4)n3c2)cc1OC | 12.5%
21 | CC(C)NC(=O)Nc1ccc2c(c1)C(=O)N([C@@H](C)CO)C[C@H](C)[C@H](CN(C)C(=O)c1ccccc1)OCCCC[C@@H](C)O2 | 5.19%
22 | O=C(C1CC1)N1CC(=O)N2[C@H](CO)[C@@H](c3ccc(-c4ccccc4F)cc3)[C@@H]2C1 | -0.073%
23 | Cc1ccccc1-c1ccc([C@H]2[C@@H](CO)N3C(=O)CN(C(=O)c4ccncc4)C[C@H]23)cc1 | 0.78%

Row | SMILES | inhibition
24 | COc1ccc(NC(=O)N[C@@H]2C=C[C@H](CC(=O)NC3CCC3)O[C@@H]2CO)cc1 | 3.89%
25 | C[C@@H]1CN([C@@H](C)CO)C(=O)c2cc(-c3ccncc3)cnc2O[C@@H]1CN(C)C(=O)C1CCCCC1 | -4.18%
26 | COCC(=O)Nc1ccc2c(c1)C(=O)N(C)[C@@H]1CC[C@@H](CC(=O)NCC(F)(F)F)O[C@H]1CO2 | -7.87%
27 | C[C@@H]1CN([C@H](C)CO)C(=O)c2cc(NC(=O)Nc3ccc4c(c3)OCO4)ccc2O[C@@H](C)CCCCO[C@@H]1CN(C)Cc1ccc2c(c1)OCO2 | 11.6%
28 | C[C@@H]1CN([C@@H](C)CO)S(=O)(=O)c2ccc(-c3ccc(C(=O)N(C)C)cc3)cc2O[C@@H]1CN(C)C(=O)Cc1ccccn1 | -2.65%
29 | CO[C@H]1CN(C)C(=O)c2cc(NC(=O)C3CCCCC3)ccc2OC[C@H](C)N(C(=O)c2ccccc2)C[C@H]1C | 9.65%
30 | CC(C)NC(=O)N(C)C[C@@H]1Oc2ncc(C#Cc3ccncc3)cc2C(=O)N([C@@H](C)CO)C[C@@H]1C | -7.78%
31 | C[C@H](CO)N1C[C@H](C)[C@H](CN(C)C(=O)NC2CCCCC2)Oc2ccc(NC(=O)CCCN(C)C)cc2CC1=O | -7.51%
32 | COCC(=O)Nc1ccc2c(c1)OC[C@H](C)N(Cc1ccccc1)C[C@H](C)[C@@H](OC)CN(C)C2=O | 20.9%
33 | CNC(=O)C[C@@H]1CC[C@H]2[C@@H](COc3ccc(NC(=O)NCc4ccccc4)cc3C(=O)N2C)O1 | -5.62%
34 | COC(=O)C(CC#Cc1ccc2c(c1)[C@]1(C(=O)N2)[C@H](c2ccc(O)cc2)N2[C@H](c3ccccc3)[C@H](c3ccccc3)OC(=O)[C@H]2[C@@H]1C(=O)NC[C@H](O)c1ccccc1)C(=O)OC | -4.53%
35 | Cc1cccc(-n2ncc(Cl)c(Cl)c2=O)c1 | 79.8% (active)
36 | C[C@H](CO)N1C[C@H](C)[C@@H](CN(C)C(=O)Nc2ccc(F)cc2)OCCCC[C@H](C)Oc2ccc(NC(=O)c3ccncc3)cc2C1=O | -7.08%
37 | O=C(OC12CC3CC(CC(C3)C1)C2)c1ccc(NCc2cc(O)ccc2O)cc1 | 30.8%
38 | Cc1noc(C)c1NC(=O)Nc1ccc2c(c1)CC(=O)N([C@H](C)CO)C[C@@H](C)[C@@H](CN(C)Cc1ccc(C(F)(F)F)cc1)O2 | 7.38%
39 | C[C@H]1CN([C@@H](C)CO)S(=O)(=O)c2ccc(-c3cccc(C#N)c3)cc2O[C@H]1CN(C)C(=O)c1ccccc1 | 4.97%
40 | Cc1cccc(NC(=O)C(C)SCc2ccccc2)c1 (stereo unspecified) | -20.7%
41 | CC(C)(C)c1ccc(Oc2ccc(N)cc2)cc1 | 65.3% (active)
42 | Cc1csc(NC(=O)c2ccc(-c3ccc(Cl)cc3Cl)o2)n1 | -14%
43 | CCC(=O)N1CC(=O)N2[C@@H](CO)[C@@H](c3ccc(C#CC4CCCC4)cc3)[C@@H]2C1 | 9.48%
44 | C[C@H](CO)N1C[C@H](C)[C@H](CN(C)Cc2ccc(C(F)(F)F)cc2)Oc2ccc(NC(=O)CCCCCC(=O)Nc3ccccc3N)cc2CC1=O | 52.3% (active)
45 | COc1ccc(Cn2c(=S)[nH]c3cc(C(=O)N4CCCCC4)ccc3c2=O)cc1 | -2.4%
46 | NC(N)=Nc1nc(-c2ccccc2)c2cc(Cl)ccc2n1 | 63.6% (active)
